# Several values for one entry are separate records, joined by “and”; a condition that tells them apart may be missing. Equal values may be shown once. Out of some 1,300 compounds screened, about 980 (75%) were called active. About 4% were inconclusive and are not listed. This is one part of the list.
# Target: Sulfhydryl oxidase 1 (Homo sapiens) (UniProt O00391)
# Experiment: inhibition of human sulfhydryl oxidase QSOX1 – biochemical, HyperBlu H2O2 luminescence, HTS, primary screen (AID 1347420); further: values above 100% were filed as inconclusive
# Details: recombinant QSOX1, HyperBlu H2O2 luminescence; at 12.5 µM; stronger effect = higher value; active = any value above zero
# Chain of Sulfhydryl oxidase 1 (Homo sapiens) (O00391 whole entry, looked up): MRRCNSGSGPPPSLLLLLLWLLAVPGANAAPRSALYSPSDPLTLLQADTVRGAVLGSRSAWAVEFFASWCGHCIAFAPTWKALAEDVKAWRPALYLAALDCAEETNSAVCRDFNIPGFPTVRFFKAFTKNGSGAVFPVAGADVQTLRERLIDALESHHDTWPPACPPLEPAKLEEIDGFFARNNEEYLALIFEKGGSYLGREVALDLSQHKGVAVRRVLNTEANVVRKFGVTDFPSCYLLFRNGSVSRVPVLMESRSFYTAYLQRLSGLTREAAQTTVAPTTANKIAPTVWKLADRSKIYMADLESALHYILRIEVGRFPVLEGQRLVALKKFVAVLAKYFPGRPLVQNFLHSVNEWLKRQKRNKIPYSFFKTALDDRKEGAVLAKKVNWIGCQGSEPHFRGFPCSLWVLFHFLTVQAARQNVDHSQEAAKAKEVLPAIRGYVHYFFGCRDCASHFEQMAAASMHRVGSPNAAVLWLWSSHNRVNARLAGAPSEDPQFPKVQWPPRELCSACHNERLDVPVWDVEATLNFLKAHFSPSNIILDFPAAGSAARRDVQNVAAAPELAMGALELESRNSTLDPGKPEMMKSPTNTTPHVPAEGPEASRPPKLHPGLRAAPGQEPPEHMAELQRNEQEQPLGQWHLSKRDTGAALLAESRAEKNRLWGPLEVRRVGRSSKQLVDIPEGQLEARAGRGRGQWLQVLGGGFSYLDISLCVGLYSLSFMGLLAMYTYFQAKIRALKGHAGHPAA
row,SMILES,inhibition
1,CN(C)CCCN1c2ccccc2CCc2ccc(Cl)cc21,-0.4% (inactive)
2,CC(=O)O[C@]1(C(C)=O)CC[C@H]2[C@@H]3C=C(Cl)C4=CC(=O)[C@@H]5C[C@@H]5[C@]4(C)[C@H]3CC[C@@]21C,-5.1% (inactive)
3,Nc1ccn([C@@H]2O[C@H](CO)[C@@H](O)C2O)c(=O)n1 (stereo partly drawn),-7% (inactive)
4,CCOC(=O)c1cnc2c(cnn2CC)c1NN=C(C)C,19.1% (active)
5,CC(C)Cc1ccc(C(C)C(=O)O)cc1 (stereo not drawn),-0.2% (inactive)
6,CN1CCN(C2Cc3ccccc3Sc3ccc(Cl)cc32)CC1 (stereo not drawn),1.9% (active)
7,CC(C)NC[C@H](O)COc1cccc2ccccc12,-5.6% (inactive)
8,N[C@@H](CCCC(=O)O)C(=O)O,16.9% (active)
9,C=C1C(=O)O[C@@H]2[C@H]3O[C@]3(C)CCC=C(C)CC[C@@H]12,-3.6% (inactive)
10,CCCCOc1cc(CC2CNC(=O)N2)ccc1OC (stereo not drawn),2.2% (active)
11,NC(=O)c1cn(Cc2c(F)cccc2F)nn1,-7.2% (inactive)
12,NC(=O)C1=C[N+](=C2OC(COP(=O)(O)OP(=O)([O-])OC[C@H]3O[C@@H](n4cnc5c(N)ncnc54)C(OP(=O)(O)O)[C@H]3O)C(O)C2O)C=CC1 (stereo partly drawn),-12.9% (inactive)
13,O=c1[nH]cnc2[nH]ncc12,19.2% (active)
14,COc1ccccc1N1CCN(CCN(C(=O)c2ccc(F)cc2)c2ccccn2)CC1,27.6% (active)
15,Cc1nc(N=Nc2ccc(C(=O)O)cc2)c(COP(=O)(O)O)c(C=O)c1O,14.2% (active)
16,Nc1nc2c(ncn2[C@@H]2O[C@H](CO)[C@@H](O)[C@@H]2O)c(=O)[nH]1,7.5% (active)
17,O=C(CCc1ccc(O)cc1)c1c(O)cc(O)cc1O,35.5% (active)
18,Nc1cc(Cl)c(NC2=NCCN2)c(Cl)c1,23.9% (active)
19,N[C@@H](Cc1ccc(F)cc1)C(=O)O,-2.9% (inactive)
20,c1cnc(N2CCN(Cc3ccc4c(c3)OCO4)CC2)nc1,-5.6% (inactive)
21,CNc1ncnc2c1ncn2[C@@H]1O[C@H](CO)[C@H](O)C1O (stereo partly drawn),12% (active)
22,CCOC(=O)C1=C(C)NC(C)=C(C(=O)OC)C1c1cccc([N+](=O)[O-])c1 (stereo not drawn),14% (active)
23,NCCSSCCN,47.5% (active)
24,CCN(CC)CCNC(=O)c1ccc(NC(C)=O)cc1,-4.7% (inactive)
25,COc1cc(N)c(Cl)cc1C(=O)OCCN1CCCCC1,-7.9% (inactive)

row,SMILES,inhibition
1,Nc1ncnc2c1ncn2[C@@H]1O[C@H](CO)[C@H](O)C1O (stereo partly drawn),13.8% (active)
2,COCCCC/C(=N\OCCN)c1ccc(C(F)(F)F)cc1,9.6% (active)
3,CCCCOC(=O)NS(=O)(=O)c1sc(CC(C)C)cc1-c1ccc(Cn2c(CC)nc3c(C)cc(C)nc32)cc1,15.1% (active)
4,O=C(O)c1cccnc1Nc1cccc(C(F)(F)F)c1,3.2% (active)
5,CC(C)NC[C@H](O)COc1cccc2[nH]ccc12,12.2% (active)
6,OCCN1CCN(CC/C=C2/c3ccccc3Sc3ccc(C(F)(F)F)cc32)CC1,3.4% (active)
7,CCCCS(=N)(=O)CC[C@H](N)C(=O)O (stereo partly drawn),-12.9% (inactive)
8,C#CCN(C)CCCOc1ccc(Cl)cc1Cl,6.1% (active)
9,Cc1ccc2c(c1)C(N1CCN(C)CC1)=Nc1cccnc1N2,42.7% (active)
10,CC(C)Cn1c(=O)n(C)c(=O)c2[nH]cnc21,-4.6% (inactive)
11,CC(C)(Oc1ccc(C2CC2(Cl)Cl)cc1)C(=O)O (stereo not drawn),-2.9% (inactive)
12,Clc1ccc(C(c2ccccc2Cl)C(Cl)Cl)cc1 (stereo not drawn),69.1% (active)
13,NC/C=C/C(=O)O,1.4% (active)
14,Nc1ncnc2c1nc(Sc1ccc(Cl)cc1)n2C1OC2COP(=O)(O)O[C@@H]2[C@@H]1O (stereo partly drawn),7.4% (active)
15,CN1C2CC(OC(=O)[C@H](CO)c3ccccc3)CC1C1OC12 (stereo partly drawn),10.8% (active)
16,CN(C)CC[C@@H](c1ccc(Br)cc1)c1ccccn1,-5.9% (inactive)
17,C#CCN(C)Cc1ccccc1,-4.3% (inactive)
18,Brc1c(Br)c(Br)c2[nH]cnc2c1Br,18.9% (active)
19,CCN(CC)CCCCCCCCOC(=O)c1cc(OC)c(OC)c(OC)c1,17.3% (active)
20,CC(C)(CO)Cc1cc(C(C)(C)C)c(O)c(C(C)(C)C)c1,-2.3% (inactive)
21,Clc1ccc(N2CCN(Cc3cc4ccccn4n3)CC2)cc1,63.8% (active)
22,C[C@](Cc1ccc(O)c(O)c1)(NN)C(=O)O,44.1% (active)
23,Cn1c(=O)c2c(ncn2C)n(C)c1=O,-2% (inactive)
24,Nc1nc2c(cnn2CCc2ccccc2)c2nc(-c3ccco3)nn12,17% (active)
25,Cc1cn([C@H]2C[C@@H](N=[N+]=[N-])[C@@H](CO)O2)c(=O)[nH]c1=O,18.1% (active)

row,SMILES,inhibition
1,CN1CCN(C2=Nc3cc(Cl)ccc3Nc3ccccc32)CC1,78.4% (active)
2,COC(=O)[C@@H](N)Cc1ccc(O)c(O)c1,48.2% (active)
3,NCCCCCC(=O)O,40% (active)
4,Nc1nnc(-c2cccc(Cl)c2Cl)c(N)n1,4.9% (active)
5,CC[C@H]1CN2CCc3cc(OC)c(OC)cc3[C@@H]2C[C@@H]1C[C@H]1NCCc2cc(OC)c(OC)cc21,13% (active)
6,CC(C)NCC(O)c1ccc(O)c(O)c1 (stereo not drawn),29% (active) and 11.6% (active)
7,O=C1CCC(N2C(=O)c3ccccc3C2=O)C(=O)N1 (stereo not drawn),3% (active)
8,OCCN1CCN(CCCN2c3ccccc3C=Cc3ccccc32)CC1,47.2% (active)
9,Cc1ccc([N+](=O)[O-])cc1S(=O)(=O)N(C)C,-9.6% (inactive)
10,C[C@](N)(Cc1ccc(O)cc1)C(=O)O,2.9% (active)
11,CN1Cc2sccc2C(c2ccc(O)c(O)c2)C1 (stereo not drawn),84.1% (active)
12,Cn1c(=O)c2[nH]c(-c3ccccc3)nc2n(C)c1=O,14.7% (active)
13,Cc1nc2sccn2c(=O)c1CCN1CCC(=C(c2ccccc2)c2ccc(F)cc2)CC1,2.9% (active)
14,CC(=O)CCCCn1c(=O)c2c(ncn2C)n(C)c1=O,13.8% (active)
15,Cn1ncc(S(=O)(=O)Cc2ccccc2)c(Br)c1=O,11.5% (active)
16,CC(=O)Nc1nnc(S(N)(=O)=O)s1,14.5% (active)
17,O=C1N=C([O-])CN1/N=C/C1=C[C+]=C(c2ccc([N+](=O)[O-])cc2)O1,53% (active)
18,Nc1nc2c(ncn2COC(CO)CO)c(=O)[nH]1,10.7% (active)
19,OC1(c2ccc(Cl)cc2)CCN(Cc2c[nH]c3ccccc23)CC1,14.4% (active)
20,CN1CCN(CCCN2c3ccccc3Sc3ccc(C(F)(F)F)cc32)CC1,97% (active)
21,CC(CN(C)C)CN1c2ccccc2CCc2ccccc21 (stereo not drawn),29.4% (active)
22,Cc1cc(C(C)(C)C)c(O)c(C)c1CC1=NCCN1,11.2% (active)
23,O=C(O)CCc1nc(-c2ccccc2)c(-c2ccccc2)o1,-0.1% (inactive)
